# Results published in the supplement of paper PMC9950053.
# Structures can show the parent of a compound that is named as a salt.
# System: Danio rerio larvae (5 dpf)
# Assay: combined upward orientation toward moving lines (periods 7-14) minus DMSO control (percentage points); higher = more orientation with moving lines than DMSO larvae
# Conditions: 10 µM; exposure time: 3 h pre-incubation + 3 h imaging
# Procedure: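 Wild-type 5 dpf zebrafish larvae (n=48 per drug, 96-well plates, 28.5 °C) were exposed to Tocris FDA-approved library compounds at 10 µM (0.1% DMSO) for 3 h before and 3 h during imaging. Images were taken every 6 s during visual (moving coloured lines) and acoustic stimuli, and larvae were tracked with the DeepLabCut-based Z-LaP Tracker. Each behavioural measure is the treated-group mean minus the DMSO vehicle control mean (n=844), in percentage points. This mapping covers compounds with 4-character plate codes.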
row,Compound,combined upward orientation toward moving lines
1,COc1cccc2c1C(=O)c1c(O)c3c(c(O)c1C2=O)C[C@@](O)(C(=O)CO)C[C@@H]3O[C@H]1C[C@H](N)[C@H](O)[C@H](C)O1 [Doxorubicin hydrochloride],-1.38
2,CCOc1ccccc1OCCN[C@H](C)Cc1ccc(OC)c(S(N)(=O)=O)c1 [Tamsulosin hydrochloride],-16.3
3,C[C@H](Cc1cc2c(c(C(N)=O)c1)N(CCCO)CC2)NCCOc1ccccc1OCC(F)(F)F [Silodosin],-4.66
4,CC(=O)O[C@]1(C(C)=O)CC[C@H]2[C@@H]3C=C(C)C4=CC(=O)CC[C@]4(C)[C@H]3CC[C@@]21C [Megestrol Acetate],-1.8
5,CC(C)Nc1cccnc1N1CCN(C(=O)c2cc3cc(NS(C)(=O)=O)ccc3[nH]2)CC1 [Delavirdine mesylate],-7.64
6,Nc1cccc2c1CN(C1CCC(=O)NC1=O)C2=O (stereo not given) [Lenalidomide],2.56
7,CCOC(=O)[C@H](CCc1ccccc1)N[C@@H](C)C(=O)N1[C@H](C(=O)O)C[C@@H]2CCC[C@@H]21 [Ramipril],-5.05
8,CC(=O)O[C@H]1C(=O)[C@@]2(C)[C@H]([C@H](OC(=O)c3ccccc3)[C@]3(O)C[C@H](OC(=O)[C@H](O)[C@@H](NC(=O)c4ccccc4)c4ccccc4)C(C)=C1C3(C)C)[C@]1(OC(C)=O)CO[C@@H]1C[C@@H]2O [Taxol],-6.91
9,COc1cc2ncnc(Nc3ccc(F)c(Cl)c3)c2cc1OCCCN1CCOCC1 [Iressa],-7.88
10,CN1CCN2c3ncccc3Cc3ccccc3C2C1 (stereo not given) [Mirtazapine],-11.4
11,CN1CCC[C@@H]1Cc1c[nH]c2ccc(CCS(=O)(=O)c3ccccc3)cc12 [Eletriptan hydrobromide],-1.33
12,OC(CNCC(O)C1CCc2cc(F)ccc2O1)C1CCc2cc(F)ccc2O1 (stereo not given) [Nebivolol hydrochloride],-7.15
13,CC(CCc1ccc(O)cc1)NCCc1ccc(O)c(O)c1 (stereo not given) [Dobutamine hydrochloride],0.917
14,CN1CC(=O)N2[C@H](c3ccc4c(c3)OCO4)c3[nH]c4ccccc4c3C[C@@H]2C1=O [Tadalafil],-7.35
15,O=C(NCC1CCCCN1)c1cc(OCC(F)(F)F)ccc1OCC(F)(F)F (stereo not given) [Flecainide acetate],-3.7
16,CCCN(CCC)S(=O)(=O)c1ccc(C(=O)O)cc1 [Probenecid],-6.67
17,CC(c1cc2ccccc2s1)N(O)C(N)=O (stereo not given) [Zileuton],-7.03
18,CCOc1nc2cccc(C(=O)O)c2n1Cc1ccc(-c2ccccc2-c2nnn[nH]2)cc1 [Candesartan],2.56
19,CCOC(=O)C1=C(C)NC(C)=C(C(=O)OC)C1c1cccc(Cl)c1Cl (stereo not given) [Felodipine],-3.05
20,CC(C)C(=O)Nc1ccc([N+](=O)[O-])c(C(F)(F)F)c1 [Flutamide],-15.3

row,Compound,combined upward orientation toward moving lines
1,CCOc1cc(CC(=O)N[C@@H](CC(C)C)c2ccccc2N2CCCCC2)ccc1C(=O)O [Repaglinide],-4.89
2,CCCCc1nc(Cl)c(CO)n1Cc1ccc(-c2ccccc2-c2nnn[nH]2)cc1 [Losartan potassium],-9.02
3,CCc1ccc(CCOc2ccc(CC3SC(=O)NC3=O)cc2)nc1 (stereo not given) [Pioglitazone hydrochloride],-3.8
4,COc1cc2nc(N3CCN(C(=O)c4ccco4)CC3)nc(N)c2cc1OC [Prazosin hydrochloride],-10.6
5,CCOc1nc2cccc(C(=O)O)c2n1Cc1ccc(-c2ccccc2-c2noc(=O)[nH]2)cc1 [Azilsartan],1.61
6,Nc1nc(NC2CC2)c2ncn([C@H]3C=C[C@@H](CO)C3)c2n1 [Abacavir hemisulfate],-1.52
7,CC(C)[C@H]1CC[C@H](C(=O)N[C@H](Cc2ccccc2)C(=O)O)CC1 [Nateglinide],-0.86
8,CC(=O)S[C@@H]1CC2=CC(=O)CC[C@]2(C)[C@H]2CC[C@@]3(C)[C@@H](CC[C@@]34CCC(=O)O4)[C@H]12 [Spironolactone],-2.59
9,COC(=O)C1=C(C)NC(C)=C(C(=O)OC(C)C)C1c1cccc2nonc12 (stereo not given) [Isradipine],-3.59
10,CC(C)C(=O)OCC(=O)[C@@]12O[C@H](C3CCCCC3)O[C@@H]1C[C@H]1[C@@H]3CCC4=CC(=O)C=C[C@]4(C)[C@H]3[C@@H](O)C[C@@]12C [Ciclesonide],-8.95
11,CC1(C)O[C@@H]2[C@@H](CO[C@@]3(COS(N)(=O)=O)OC(C)(C)O[C@@H]23)O1 [Topiramate],-4.17
12,CC(C)CN(C[C@@H](O)[C@H](Cc1ccccc1)NC(=O)O[C@H]1CO[C@H]2OCC[C@H]21)S(=O)(=O)c1ccc(N)cc1 [Darunavir],0.247
13,CCN(Cc1ccncc1)C(=O)C(CO)c1ccccc1 (stereo not given) [Tropicamide],3.89
14,CCC(=O)O[C@]1(C(=O)SCF)[C@H](C)C[C@H]2[C@@H]3C[C@H](F)C4=CC(=O)C=C[C@]4(C)[C@@]3(F)[C@@H](O)C[C@@]21C [Fluticasone propionate],-9.35
15,Nc1cc(N2CCCCC2)nc(N)[n+]1[O-] [Minoxidil],-2.16
16,CC(=O)NC[C@H]1CN(c2ccc(N3CCOCC3)c(F)c2)C(=O)O1 [Linezolid],0.95
17,OCCN(CCO)c1nc(N2CCCCC2)c2nc(N(CCO)CCO)nc(N3CCCCC3)c2n1 [Dipyridamole],-2.19
18,CCCc1nc(C(C)(C)O)c(C(=O)O)n1Cc1ccc(-c2ccccc2-c2nnn[nH]2)cc1 [Olmesartan],-6.03
19,CCN(CC)CCNC(=O)c1c(C)[nH]c(/C=C2\C(=O)Nc3ccc(F)cc32)c1C [Sunitinib malate],-5.61
20,COc1cc(Nc2c(C#N)cnc3cc(OCCCN4CCN(C)CC4)c(OC)cc23)c(Cl)cc1Cl [Bosutinib],-2.87
